The values that follow come from PubChem BioAssay AID602281 (The Scripps Research Institute Molecular Screening Center, 2012).

The whole screen tested about 360,000 compounds, of which about 2,900 (0.81%) were called active. The list comes from a sample in which actives are over-represented; it also holds similar structures and randomly drawn compounds. Values without a mark were called inactive.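 Rule for the calls: active = inhibition above the mean inhibition across every tested compound plus 3 SD (cut at about 22% in these data); inactive = the rest.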

The target in the experiment is Perilipin-5 (Homo sapiens) + 1-acylglycerol-3-phosphate O-acyltransferase ABHD5 (Homo sapiens) (UniProt Q00G26+Q8WTS1). Nature of the experiment: blockers of ABHD5 binding to perilipin-5 – cell lysate, split luciferase complementation, luminescence, primary screen (AID 602281).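 Note: 0% = DMSO only wells and the 100% control is not disclosed.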 The settings on record: Split G. princeps luciferase complementation, 4 h, at 4 µM, active compounds read high.
Perilipin-5 (Homo sapiens) + 1-acylglycerol-3-phosphate O-acyltransferase ABHD5 (Homo sapiens), sequence (Q00G26 whole entry, looked up): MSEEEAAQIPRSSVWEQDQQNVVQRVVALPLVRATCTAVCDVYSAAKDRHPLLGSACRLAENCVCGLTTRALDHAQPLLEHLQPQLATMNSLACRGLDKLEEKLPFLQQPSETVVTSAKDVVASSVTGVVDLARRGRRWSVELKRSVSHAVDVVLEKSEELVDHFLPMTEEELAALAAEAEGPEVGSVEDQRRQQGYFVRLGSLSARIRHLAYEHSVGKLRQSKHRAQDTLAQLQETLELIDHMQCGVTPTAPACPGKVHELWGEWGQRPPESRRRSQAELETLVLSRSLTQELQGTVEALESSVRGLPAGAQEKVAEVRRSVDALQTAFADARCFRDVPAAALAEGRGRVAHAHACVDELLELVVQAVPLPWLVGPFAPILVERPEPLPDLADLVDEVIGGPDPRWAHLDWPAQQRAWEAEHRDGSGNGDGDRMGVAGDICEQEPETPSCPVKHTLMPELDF
Perilipin-5 (Homo sapiens) + 1-acylglycerol-3-phosphate O-acyltransferase ABHD5 (Homo sapiens), sequence (Q8WTS1 whole entry, looked up): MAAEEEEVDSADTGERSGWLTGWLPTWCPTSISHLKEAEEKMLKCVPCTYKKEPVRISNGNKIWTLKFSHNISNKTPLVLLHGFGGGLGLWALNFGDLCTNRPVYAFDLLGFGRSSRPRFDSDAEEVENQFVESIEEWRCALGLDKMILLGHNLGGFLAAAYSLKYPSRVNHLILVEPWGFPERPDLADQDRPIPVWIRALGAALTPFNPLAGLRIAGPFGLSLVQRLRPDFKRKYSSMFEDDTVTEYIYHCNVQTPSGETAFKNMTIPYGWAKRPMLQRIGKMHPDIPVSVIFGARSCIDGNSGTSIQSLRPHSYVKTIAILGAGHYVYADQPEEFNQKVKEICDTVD
For the compound `CCOC(=O)c1nnn(CC(=O)Nc2cccc(F)c2)c1C(=O)OCC`, the inhibition is -0.66%.
In the case of `CCOC(=O)C(Cc1ccc(N)cc1)N1C(=O)c2ccccc2C1=O` (stereo not given), the inhibition is -1%.
Consider `O=C(CN1C2CCC1CC(NC(=O)C1CC1)C2)NCc1ccccc1` (stereo not given), for which the inhibition was -2.07%.
For `COC(=O)C1(C)NC(c2ccccc2OC)C2C(=O)N(c3ccccc3)C(=O)C21` (stereo not given) the value was 69.3% (active); for `COC(=O)c1ccccc1Oc1c(F)c(F)nc(N2CCOCC2)c1F`, -7.97%.
In the case of `CN(C)C(=O)c1ccc(NC(=O)c2ccccc2-c2ccccc2)cc1`, the inhibition was 2.67%.
For `COc1ccc(S(=O)(=O)N2CCCCC2)cc1NC(=O)C1CC(=O)N(c2ccc3c(c2)OCCO3)C1` (stereo not given) the value was 12.7%.
Next, `Cc1[nH]c2ccccc2c1C(=O)c1cc([C@H](NC(=O)OC(C)(C)C)C(C)C)sc1N`: -16.6%.
For `O=C(O)CCn1cc(/C=C/C(=O)c2ccc(Cl)cc2)c(-c2cccc(Br)c2)n1` the value was 22.9% (active).
As to `Cc1csc2ncc(C(=O)N(Cc3ccccc3)c3ccccn3)c(=O)n12`, the inhibition is 3.35%.
`CCC(C)NC(=O)C1CCC(=O)N1Cc1ccc(C)cc1` (stereo not given): the inhibition was 2%.
For `O=c1[nH][nH]c2c1[C@H](c1ccc(Cl)cc1)O[C@H](CCc1ccccc1)C2` the value was 29.6% (active); for `COc1ccc(C(=O)COC(=O)CN2C(=O)C3CC=CCC3C2=O)c(OC)c1` (stereo not given), -4.32%; for `O=[N+]([O-])c1ccc(S(=O)(=O)Nc2cccc(-c3ccc(N4CCCC4)nn3)c2)cc1`, -6.73%.
For `CCCCC(=O)N/N=C(\C)CC(=O)Nc1cc(Cl)ccc1OC` the value was 22.2% (active); for `CCCCOC(=O)CNc1nnc(SCC(=O)OCC)[nH]c1=O`, 55.4% (active); for `CC(=O)c1c(C)n(-c2ccc(N(C)C)cc2)c2ccc(OCC(N)=O)cc12`, -5.31%.
For `Cc1ccc2[nH]c(=O)c(CC=C(Cl)Cl)c(C)c2c1` the value was 1.26%; for `N#Cc1ccc(C(=O)OCC(=O)NC(=O)NC2CCCCC2)cc1`, -1.6%; for `COCCNC(=O)c1ccc(Cn2c(SCC(=O)NCC3CCCO3)nc3ccc(Br)cc3c2=O)cc1` (stereo not given), -3.04%.
On to `COC(=O)Nc1ccc(S(=O)(=O)N(C)CC(F)(F)C(F)F)cc1`, for which the inhibition was 4.74%.
Turning to `CN(C)CCNC(=O)C(C(=O)c1ccccc1)n1ccccc1=O` (stereo not given), the inhibition was -4.39%.
`CSc1ccccc1OCc1cc(C(=O)N2C[C@H]3CC[C@H]2C3)no1`: the inhibition is -0.37%.
Turning to `C[C@@H]1C[C@@H]2O[C@H]2/C=C\C=C\C(=O)Cc2c(Cl)c(O)cc(O)c2C(=O)O1`, the inhibition is 27.7% (active).
For `Cc1ccc(CS(=O)(=O)c2ncc(Cl)c(C(=O)Nc3nnc(C)s3)n2)cc1` the value was 43.2% (active); for `COc1ccc(C2=NOC3(CC(=O)N(c4ccc(Cl)cc4)C3=O)C2)c(OC)c1` (stereo not given), 0.13%.
Next, `CC1(C(=O)NS(=O)(=O)c2ccccc2)CCN1C(=O)C/C=C/c1ccccc1` (stereo not given): 11%; `CCCCCCCCCCCCCCCC(=O)OC/C=C(C)/C=C/C=C(C)/C=C/C1=C(C)CCCC1(C)C`: -4.62%.
`Cc1cc(C)c(C)c(S(=O)(=O)Nc2ccc(O)cc2)c1C`: the inhibition is 4.3%.
Next, `O=C(OCc1cc(Cl)ccc1OC(F)F)c1cccnc1`: 4.48%; `COc1ccc(CNC(=O)C(c2ccc(O)cc2)N(Cc2ccco2)C(=O)c2snc(C(N)=O)c2N)cc1` (stereo not given): -11.3%; `O=C(c1c(F)cccc1F)N1CCN(S(=O)(=O)c2ccc3c(c2)OCCO3)CC1`: -12.9%.
On to `CCN1CCC(O)(/C=C/c2ccc(C)cc2)C(C(=O)/C=C/c2ccc(C)cc2)C1` (stereo not given), for which the inhibition was 75% (active).
Next, `Cn1c(=S)sc2ccc3ccccc3c21`: 1.97%; `COc1ccc(CN2CCN(Cc3cn(C)nc3-c3ccccc3)CC2CCO)c(C)c1C` (stereo not given): 8.28%.
Turning to `Cc1ccn2cc(-c3nonc3C)cc2c1`, the inhibition was -1.69%.
Next, `NC(=S)Nc1c(Cl)cccc1Cl`: -3.54%; `CC(C)c1ccccc1OCC(O)CN(CC(O)COc1cccc2ccccc12)C(C)C` (stereo not given): 8.09%.
For the compound `O=S(=O)(c1ccc2ccccc2c1)N1CCN(S(=O)(=O)N2CCOCC2)CC1`, the inhibition was -1.34%.
Regarding `c1ccc2c(c1)C(=NC1CCCCC1)NC2=NC1CCCCC1`, the inhibition was 10.2%.
`O=C(NCCCN1CCOCC1)C1CCCN(S(=O)(=O)N2CCCCC2)C1` (stereo not given): the inhibition is -6.18%.
Next, `COc1ccc2c(c1)c(=Cc1ccc(N(C)C)cc1)c1cc(-c3ccccc3)[n+](C)n12`: 30.2% (active).
Next, `CSc1sc(C(=O)NC(=O)NCc2cccnc2)c(C)c1-c1ccon1`: 6.42%; `Cc1ccc(NC(=O)c2ccc(Cl)nc2)cc1S(=O)(=O)N1CCOCC1`: -3.8%; `CCN1CCN(C(=O)C2CCCN(S(=O)(=O)c3ccc(OC)c(OC)c3)C2)CC1` (stereo not given): 7.45%.
For `O=C(/C=C/c1ccccc1)c1ccoc1` the value was 23% (active).
Turning to `COC(=O)Cc1ccc(OC(=O)C2CCN(S(=O)(=O)c3ccc(OC)c(OC)c3)CC2)cc1`, the inhibition was 4.12%.
For `Cc1cn(C2C=CC(CO)O2)c(=O)[nH]c1=O` (stereo not given) the value was 6.6%; for `CCOC(=O)N1CCN(S(=O)(=O)c2ccc3c(c2)C(C)C(=O)N3)CC1` (stereo not given), 2.99%.
`COCCN1Cc2cccc(C(=O)Nc3ccccc3OC)c2C1=O`: the inhibition was 2.14%.
For `O=C(/C=C/c1ccccc1)c1ccccc1O` the value was 22.9% (active).
For `O=C(Cn1nc(CNc2ccc(Cl)cc2)[n+]2c1CCCCC2)c1ccc(Cl)cc1` the value was 28.2% (active); for `COc1ccc(/C(O)=C2/C(=O)C(=O)N(CCCN(C)C)C2c2ccccc2)cc1OC` (stereo not given), -4.94%; for `CC(Sc1nncs1)C(=O)NCc1ccc2c(c1)OCO2` (stereo not given), -10.2%.
`Cc1ccccc1/C=C\c1nc(O)c([N+](=O)[O-])c(=O)[nH]1`: the inhibition was 15.6%.

As usually defined, the inhibition is the drop in the measured response relative to a control, in per cent.
